Assay outcomes (PubChem)
Only some compounds are listed: those with a hit (about 21% of all), similar ones and a draw of the others.
Pf growth 96h: inhibits malaria parasite growth, 96 h. P. falciparum luciferase reporter growth, 96 h. Potency, µM (series often up to 28.7 µM), usual class: inhibitors. 320,000 compounds, 6.9% hits. AID 504834
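P. falciparum expressing integrated firefly luciferase, in erythrocytes at 2% hematocrit, 0.05% parasitemia, incubated with compounds 96 h at 37 C, 5% CO2. Growth inhibition read as loss of luminescence; two-generation exposure targets delayed-death apicoplast inhibitors.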
Cycloheximide cs: affects cycloheximide protein synthesis inhibition readout, counter-screen; cell reporter, cycloheximide protein synthesis inhibition counterscreen; max response, %; 300,000 compounds, 12% hits; in the data active = max response mostly above about 13%, no sharp cut-off; inactive = mostly below about 14%; note: read at 38.3 µM for the half of the compounds with a filed dose
Shiga toxin inh: Shiga toxin inhibition; Vero cells, Shiga toxin protein synthesis inhibition reporter; inhibition, % at 38.7 µM; 290,000 compounds, 9.2% hits; AID 2315; in the data active = inhibition mostly above about 28%, no sharp cut-off; inactive = mostly below about 43%
Pf growth 48h: P. falciparum growth inhibition at 48 hours (one generation) | AID 504832 | P. falciparum luciferase growth in erythrocytes, 48 h | Potency, µM (highest dose often 28.7 µM), actives largely listed as inhibitors | 310,000 compounds, 5.9% hits
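Luciferase-expressing P. falciparum in infected erythrocytes (2% hematocrit, 0.1% parasitemia final) in RPMI 1640/0.5% Albumax were exposed to compound for 48 hours at 37 C, 5% CO2; growth read as luminescence.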
Hits are given with their value; - = inactive; ? = inconclusive; . = no result given. Unless noted, calls come from the whole dose curve; as a rule, active = well fitted inhibition curve with a large enough effect; inconclusive = small, poorly fitted or top-dose-only effect, or another doubt; inactive = no such curve, though single readings can be large or run the other way.

SMILES | Pf growth 96h | Cycloheximide cs | Shiga toxin inh | Pf growth 48h
NS(=O)(=O)c1ccc(CCNC(=O)CCCNC(=O)c2ccc(Cl)cc2)cc1 | - | - | - | -
CCCCN(C(=O)c1ccc(N2C(=O)c3ccccc3C2=O)cc1)c1c(N)n(CC(C)C)c(=O)[nH]c1=O | - | . | . | -
C[C@@H]1CC=C[C@H]2[C@H]1C(=O)N(Cc1ccccc1)[C@H]2c1ccc(/C=C/c2ccccc2)cc1F | ? | - | - | 10.4µM
CCOC(=O)c1cccc(NC(=O)/C=C/c2cccc([N+](=O)[O-])c2)c1 | - | - | - | -
COc1ccc2sc3ccccc3c(=O)c2c1OC | - | 33.6 | 71.4 | -
CCCCc1nc2cc(C(=O)N3CCN(c4nc(C)cnc4C)CC3)ccc2o1 | - | 47 | 70 | -
Cn1c(SCC(=O)NCc2ccccc2)nnc1-c1ccc(NC(=O)CCc2ccccc2)cc1 | . | - | - | ?
COc1ccc(C(C(=O)NC2CCCCC2)N(C(=O)CCl)c2ccc(Cl)cc2)cc1 (stereo not given) | 3.7µM | - | - | -
COc1ccc(NC(=O)CN(C)C(=O)c2cc(-c3ccc(OC)cc3)nc3ccccc23)cc1 | ? | . | . | 9.3µM
CC/C(=C\C=C\[C@@H]1C=C[C@@H]2CCC[C@H]2[C@@H]1C(=O)c1ccc[nH]1)[C@@H]1O[C@@H]([C@@H](C)C(=O)O)CC[C@@H]1C | ? | - | - | 2.62µM
CCN(Cc1cnn(C)c1)C(=O)c1cc(COc2cc(C)c(Cl)c(C)c2)on1 | - | 24 | - | -
CC1CCN(S(=O)(=O)CCNC(=O)c2ccc(F)cc2)CC1 | - | . | . | -
O=c1cc(N2CCOCC2)cnn1-c1ccccc1 | - | 40 | 73 | -
O=C(C1CCN(Cc2ccc(F)cc2)CC1)N(CCc1ccccc1)Cc1ccccc1 | ? | - | - | -
CC(=O)n1nc(-c2ccco2)nc1SCc1ccccc1 | ? | 19 | - | -
CN1CCN(S(=O)(=O)c2ccc(-c3ccc(S(=O)(=O)N4CCN(C)CC4)cc3)cc2)CC1 | - | - | - | -
CCCN1C(=O)C2(SC(NC(C)=O)=NN2C(C)=O)c2cc(C)ccc21 (stereo not given) | - | - | - | -
O=C(COC(=O)c1cccs1)NCC1CCCCC1 | - | 20 | - | -
Cn1c(=O)c2c(O)cc(=O)n(-c3ccccc3)c2n(C)c1=O | - | - | - | -
COc1ccc(Nc2cc(C)nc3ccc(OC)cc23)cc1 | - | - | - | ?
COc1ccccc1NC(=O)c1ccccc1-c1ccccc1C(=O)O | - | - | - | -
CC(C)Oc1cccc(C(=O)C2CCCN(Cc3ccon3)C2)c1 (stereo not given) | ? | 8.4 | - | -
CCN(CC)C(=O)COc1ccc(/C(C)=N/NC(=O)c2ccccc2Br)cc1 | ? | - | - | -
CCCn1nnc(NC(=O)c2cccnc2Cl)n1 | ? | - | - | -
COc1ccccc1NC(=O)C1=C(C)Nc2nc(-c3ccc(N(C)C)cc3)nn2C1c1ccncc1 (stereo not given) | 9.3µM | - | - | 15µM
SMILES | Pf growth 96h | Cycloheximide cs | Shiga toxin inh | Pf growth 48h
COc1ccc(-n2ncc3c(=O)n(CC(C)=O)cnc32)cc1 | ? | - | - | -
CSCc1ccc(C(=O)NCc2ccccc2)cc1 | - | 31 | - | -
C/C=C(\C=C\[C@@H](C)C/C=C/CC/C=C/C=C\C[C@@H](OC)/C(C)=C\C=C(C)C)CC(=O)O | . | - | - | .
CCOC(=O)c1ccc2[nH]c(C)cc(=O)c2c1 | - | - | - | ?
O=C(N=C1SCC(=O)N1c1ccccc1Cl)c1ccccc1 | ? | 35.2 | 73.2 | -
CC(Oc1ccc(Cl)cc1)C(=O)Nc1ccccc1C(=O)N1CCOCC1 (stereo not given) | ? | - | - | -
CCc1ccc2nc(N(CCN(C)C)C(=O)c3ccc4ccccc4c3)sc2c1 | - | - | - | -
CN(CCOc1ccccc1)C(=O)C1CCC(=O)N(CCN2CCOCC2)C1 (stereo not given) | ? | - | - | -
CC(C)CNc1oc(-c2ccccc2Cl)nc1C#N | - | 14 | 29 | -
COc1ccc(CNC(=O)c2ccc3c(=O)n(CCCN4CCCC4=O)c(=S)[nH]c3c2)cc1 | 4.15µM | - | - | ?
Cc1cccc(NC(=S)Nc2ccccn2)c1 | - | 33 | 62 | -
CCOc1ccccc1N1CCN(C(=O)c2c(-c3ccccc3Cl)noc2C)CC1 | - | - | - | 9.28µM
COc1ccc(C2c3[nH]c4ccccc4c3C[C@H]3C(=O)N(c4ccccc4C(=O)N4CCC[C@H]4C(=O)O)C(=O)N23)cc1 (stereo not given in full) | ? | - | - | 9.28µM
O=C(CSc1nnc(CCc2ccccc2)n1-c1ccc(Cl)cc1)c1ccccc1 | ? | - | - | -
COc1cccc(CN2CC(C(=O)NCCN3CCOC3=O)CCC2=O)c1 (stereo not given) | ? | - | - | -
Cc1cccc(OCc2nnc(SCC(=O)c3c(N)n(C4CC4)c(=O)[nH]c3=O)o2)c1 | ? | . | . | -
